Screens deposited in PubChem BioAssay by The Scripps Research Institute Molecular Screening Center.
PLC-beta3 inh = blocks human PLC-beta3 enzyme activity; Q01970; Purified PLC-beta3, fluorogenic substrate, fluorescence; inhibition, % at 12.2 µM; actives 0.18% (n = 370,000); AID 720704; in the data active means inhibition above about 11%;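 further: 0% = median of compound wells on plate and 100% = full blocker control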
MsrA inh = inhibits bovine methionine sulfoxide reductase A | purified bovine MsrA, absorbance read-out | inhibition, % at 15.5 µM | actives 0.75% (n = 360,000) | AID 651718; in the data active means inhibition above about 4.5%;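 further: 0% = vehicle wells with enzyme and 100% = reference inhibitor wells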
bovine MsrA act = bovine methionine sulfoxide reductase A activation; purified bovine MsrA, absorbance read-out; activation, % at 10.6 µM; actives 0.3% (n = 360,000); in the data active means activation above about 7.5%;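 further: 0% = vehicle and 100% = reference activator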
PLC-gamma1 inh = PLC-gamma1 (human) inhibition, primary screen. P19174. purified PLC-gamma1, fluorogenic substrate, fluorescence. inhibition, % at 12.2 µM. actives 0.84% (n = 370,000); in the data active means inhibition above about 9.5%
Numbers without * were called inactive; i = inactive; x = not tested or not shown. Hits are enriched below; roughly 1.9% of the tested compounds scored in any of these assays.

SMILES	PLC-beta3 inh	MsrA inh	bovine MsrA act	PLC-gamma1 inh
COc1ccc(Cc2nc3ccc(C(=O)N4CCCCC4CO)cc3o2)cc1OC (stereo unspecified)	-1	0	-1	0
Cc1ccc(C)c(OCC(=O)Nc2ccc3c(c2)OCO3)c1C	-1	1	-5	12*
COC(=O)[C@]1(C#N)CC(=O)N(CC(C)C)[C@@H]1c1ccccc1	-3	x	x	-1
O=C1OCCN1C(=O)[C@H]1[C@H](c2ccc([N+](=O)[O-])cc2)C(c2ccccc2)=NN1c1ccc(Br)cc1	-11	4.8*	-2	-6
COCCNC(=O)c1csc2c1CCCC2	6	-1	12*	3
C=CCN1C(=O)c2n[nH]c(COC)c2C1c1ccc(C)cc1 (stereo unspecified)	3	1	x	-4
CC1COc2c(N3CCN(C)CC3)c(F)cc3c(=O)c(C(=O)O)cn1c23 (stereo unspecified)	i	2	8.8*	i
O=C(O)c1ccccc1NS(=O)(=O)c1ccc(N/N=C/c2ccc(O)c(O)c2)c([N+](=O)[O-])c1	3	4.8*	-8	8
O=C(c1ccccc1)c1ccccc1	11*	x	x	9
O=C(N/N=C/c1ccc2c(c1)OCCO2)c1ccncc1	-14	4.5*	-4	-6
O=[N+]([O-])c1ccc(C=Nc2ccc(Cl)c([N+](=O)[O-])c2)s1	0	5.1*	2	1
CN1C(=C2C(=O)OC(C)(C)OC2=O)Sc2ccccc21	-18	4.8*	-4	-12
CC(=O)C1=C(C)N(Cc2ccc(Cl)cc2)C(=S)NC1c1ccc(Cl)cc1 (stereo unspecified)	-1	1	x	8
Cc1cc(C)nc(SCCN2CCCCC2)n1	-9	2	-1	13*
c1ccc(SCCN2CCN(c3ccccc3)CC2)cc1	-4	1	-10	10*
CCCCNC(=O)C1(C(=O)c2ccc(OC)cc2)CC(c2ccccn2)=NO1 (stereo unspecified)	0	x	x	0
O=C(O)C(Cc1ccccc1)Nc1ccc([N+](=O)[O-])cc1[N+](=O)[O-] (stereo unspecified)	-84	3	-2	-56
CCOCCn1c2ccccc2c2nc3ccccc3nc21	-305	4.7*	-2	-217
Fc1ccc(C2=Nc3cccc4cccc(c34)N2)cc1	-3	0	-7	-3
CC1CCN(C(=O)c2ncn3c2C(=O)NC[C@H]3C)CC1	2	2	x	0
Cc1nc2ncnn2c(C)c1CCC(=O)O	9	1	3	10*
COc1ccccc1NC(=O)c1ccc(C)c(S(=O)(=O)N2CCCCC2)c1	-1	2	-1	13*
O=C(N/N=C(/c1ccccc1)c1ccncc1)c1ccc2c(c1)OCO2	7	1	-5	8
O=c1c2ccccc2sn1-c1nccs1	-3	1	17*	-1
CCc1nnc(NC(=O)CCC(=O)N2CCN(Cc3ccc(C)cc3C)CC2)s1	1	1	-2	14*
SMILES	PLC-beta3 inh	MsrA inh	bovine MsrA act	PLC-gamma1 inh
CC(=O)N(Cc1ccccc1)c1ccc(C(=O)O)cc1	8	2	-6	9.7*
COc1ccccc1-c1noc2c1C(=O)N(Cc1cn(Cc3ccccc3)nn1)CC2	-1	-1	-3	0
CC(C)NC(=O)C1(C)CSCC(=O)N1CCOc1ccccc1 (stereo unspecified)	4	-1	x	6
CC1CCN(c2nc3c(c(=O)n(C)c(=O)n3C)n2Cc2ccccc2)CC1	4	0	-1	3
CCCCC1(C)OC(=O)C(=Cc2ccc(N(CC)CC)cc2)C(=O)O1 (stereo unspecified)	-4	5.2*	-5	-3
CC(=O)c1ccc(Nc2nc(C(C)N)cs2)cc1 (stereo unspecified)	-39	4.6*	-6	-26
CCN(C(=O)CN1C(=O)S/C(=C\C=C\c2ccccc2)C1=O)C1CCS(=O)(=O)C1 (stereo unspecified)	-13	4.6*	-6	-3
CC1CCN(S(=O)(=O)c2ccc(Cl)cc2Br)CC1	-2	8.8*	-4	-3
Cc1ccc(NC(=O)OCCN(C)C(=O)Nc2ccc(C)cc2C)c(C)c1	-5	1	x	-1
CCCCCCCCN1C(=O)N2Cc3cc(F)ccc3C2CS1(=O)=O (stereo unspecified)	1	x	x	3
Cc1ccc(C(=O)N/C(=C\c2cccs2)c2nc3ccccc3[nH]2)cc1	-32	4.6*	-9	-24
CCOc1ccc(N(CC)S(=O)(=O)c2c(C)[nH]c(=O)[nH]c2=O)cc1	-1	-1	-1	3
CC1=NC2=CC=CC3=NC(C(Cl)(Cl)Cl)=NC(=N1)N23	-16	1	x	-11
COC(=O)C(C(=O)OC)C1C=CCN(C(C)=O)C1 (stereo unspecified)	0	0	-1	29*
CC(C)(C)c1ccc(C#C[C@@H]2C=C[C@H](O)[C@@H](COC(=O)Nc3ccccc3)O2)cc1	-3	0	x	0
C=CCC[C@H](Cc1ccc(F)cc1)C(=O)OC[C@H](Cc1c[nH]c2ccccc12)NC(=O)[C@@H](CC=C)CC(=O)NCCO	2	0	4	12*
COc1cc2c(=O)n(Cc3ccccc3)c(=O)n(CC(=O)NCCc3ccccc3)c2cc1OC	8	2	-8	9.5*
Clc1cccc(-c2cc3nc4c(c(N5CCOCC5)n3n2)CCCC4)c1	-135	4.8*	-7	-111
CC(=O)Nc1cccc(OCC(=O)Nc2ccccc2)c1	3	0	-6	1
COC(=O)[C@]12C[C@H](CC(=O)NCCCN3CCCC3=O)C(=O)N(Cc3ccccc3)C1=C[C@H](C(C)(C)C)O[C@@H]2C	2	0	x	3
CCOC(=O)N1CCN(C2=C(NS(=O)(=O)c3ccc(Br)cc3)C(=O)c3ccccc3C2=O)CC1	-5	-1	-6	-2
CCCCCCSc1ccc([C@H]2N[C@@](C)(C(=O)OC)[C@H]3C(=O)N(C)C(=O)[C@@H]23)cc1	-1	0	8.4*	4
Cc1nc(N)c(C#N)c(-c2cccnc2)c1C	-21	1	-2	-20
COc1ccc(C=C2OC(=O)C(C(C)=O)=C2O)cc1	-67	9.1*	-11	-48
Cc1ccccc1C(=O)N[C@H](C(=O)N1CCC[C@H]1C(=O)NCCc1ccccc1Cl)C(C)C	4	0	x	2
COc1cc(C(=O)NC2CCCCN(C)C2=O)cc(OC)c1OC (stereo unspecified)	-1	0	x	-2
CN(Cc1ccccc1)C(=O)c1ccc2sc([C@@H]3O[C@H](CO)[C@H](O)[C@H](O)[C@H]3O)nc2c1	-8	0	-2	2
CC[n+]1c(/C=C/N(C)c2ccccc2)oc2ccccc21	3	4.7*	-9	4
COc1cc(-c2c(C#N)c(N)nc3c2CCCC3)ccc1O	-23	0	-1	-24
Cn1c(SCc2c(Cl)cccc2Cl)nnc1-c1cccs1	-4	2	1	11*
